In ChEMBL document CHEMBL4513216, “Probing the Open Global Health Chemical Diversity Library for Multistage-Active Starting Points for Next-Generation Antimalarials” (ACS Infect Dis, 2020) one finds INHIBITION data, which are given here for 106 compounds.

SMILES strings stand for the structures. In all, about 69,000 compounds went through this assay and about 8,600 (12%) showed an effect of 50% or more. The sample holds strong results, similar compounds and a random draw of the others, so the mix is not that of the screen.

This experiment relates to Plasmodium berghei. Put plainly: Screen against P. berghei liver stage (PbLuc), transformed with Luciferase, at 10uM. The conditions noted are these: tested at 10 uM. It counts as functional, HepG2.
Regarding `Cc1ccc(-c2noc(CN3CCC(c4ccn[nH]4)CC3)n2)cc1`, the INHIBITION stood at 12.8%.
The value for `NC(=O)C1CCCN1C1CCN(C(=O)c2ccc3c(c2)OCO3)CC1` (stereo unspecified) was 19.9%; that for `CS(=O)(=O)Cc1noc(CN(Cc2ccco2)c2ccccc2)n1` was 54.4%; that for `CN(C)Cc1ccccc1CN(C)c1ncnc2[nH]ccc12` was 52.2%.
Consider `Cc1nonc1NC(=O)CCn1cc(Br)ccc1=O`, for which the INHIBITION is recorded as 20.3%.
As for `Cc1nc(O)c2nnn(C[C@H]3CCCN3C(=O)C3CCCC3)c2n1`, the INHIBITION is given as 30.4%.
The value for `Cc1nccn1CCCn1cncc1-c1ccc2c(c1)CC(C)N2C` (stereo unspecified) was 62.4%; that for `Cc1ccc(NC2CCN(C(=O)CCc3c(C)noc3C)CC2)nn1` was 7.12%; that for `Cc1ccccc1CNC(=O)N1CCC(n2cncn2)CC1` was 4.52%.
Turning to `CN(C)C(=O)NC1COC2(CCN(Cc3ccccc3)CC2)C1` (stereo unspecified), the INHIBITION is 37.5%.
Consider `CS(=O)(=O)c1cncnc1C1CCCN(C(=O)NCc2ccccc2)C1` (stereo unspecified), for which the INHIBITION worked out at -2.665%.
Take `OC(CN1CCN(Cc2ccccc2)CC1)C1CC1` (stereo unspecified): the INHIBITION was found to be -20.5%.
Turning to `O=C1N(Cc2ccc(F)c(F)c2)CCCC12CCN(C1CCSCC1)C2` (stereo unspecified), the INHIBITION is recorded as 80.8%.
With `Cc1ccc(N2CCOC(C)(C(=O)N(C)C)C2)nn1` (stereo unspecified), the INHIBITION is listed as 18.3%.
As for `CCN(CC)c1ccc(NS(=O)(=O)c2cccnc2)cn1`, the INHIBITION is given as 77.5%.
Consider `Cc1cccc(CC2CCCN(C(=O)Cc3csc(C)n3)C2)n1` (stereo unspecified), for which the INHIBITION is recorded as -8.12%.
In the case of `COc1ccc(Cn2c(C3CCNCC3)cc3cccnc32)cc1`, the INHIBITION was 36.8%.
Consider `CNc1ncc(C(=O)N2CCOC(C(=O)Nc3ccccc3)C2)cn1` (stereo unspecified), for which the INHIBITION is -8.58%.
With `O=C(CCO)N1C[C@H]2CN(c3ccccc3)C(=O)[C@H]2C1`, the INHIBITION is recorded as -73.8%.
Regarding `CC(C)(C)c1nccc(C2(c3ccccc3Cl)CCNCC2)n1`, the INHIBITION is on record as 72.8%.
The value for `O=C(NCc1cccs1)[C@H]1CC[C@@H]2[C@@H](CCN2c2ncccn2)O1` was -50.8%; that for `COCCOc1ncccc1C(=O)N(C)c1nccs1` was 45.2%; that for `Cc1ccc(N(C)C2CCN(C(=O)c3n[nH]c4c3CCC4)CC2)nn1` was -20.3%.
For the compound `CN(Cc1ccncc1)C(=O)NC1CCS(=O)(=O)C1` (stereo unspecified), the INHIBITION is on record as -4.12%.
For `Cc1noc(C)c1CN1CC[C@H]2OCC[C@@]2(C(=O)N2CCCO2)C1`, the INHIBITION came to 37.5%.
For the compound `Cc1cccc(C)c1-n1nnnc1C1(NCc2ccco2)CCCC1`, the INHIBITION turned out to be 45.4%.
For `COc1ccc(C(=O)CNC(=O)c2nc(Cl)sc2C(C)C)cc1`, the INHIBITION is recorded as -44.2%.
Take `CCOc1ccc(Cl)c(C(=O)N2CCCC(c3cc(C)[nH]n3)C2)n1` (stereo unspecified): the INHIBITION is on record as -4.13%.
Consider `O=C(C[S+]([O-])Cc1csc(C2CCCC2)n1)NC1CCCC1` (stereo unspecified), for which the INHIBITION is given as 36.9%.
In the case of `Cc1cccc(CN2C[C@@H]3CN(C(=O)c4cnccn4)C[C@@H]3C2=O)n1`, the INHIBITION is listed as 43.2%.
As for `Cn1cc(Cl)c(C(=O)N2CCc3nc4sccc4c(=O)n3CC2)n1`, the INHIBITION was found to be -9.32%.
As for `O=C(Cc1ccon1)N1CCN(c2ccncc2Cl)CC1`, the figure is 20.9%; as for `Cc1nn(C)c2cnn(Cc3ccc(C(=O)NCC4CCCO4)o3)c12` (stereo unspecified), 17.6%; as for `O=C(c1cc2c(s1)CCC2)N1CCC(c2cnccn2)CC1`, 28.5%.
For the compound `CC(=O)Nn1c(C)cc(CN2CCC(C(=O)N3CCCC3)CC2)c1C`, the INHIBITION was 52.8%.
For `Cc1cccnc1NC(=O)N(CCO)Cc1ccsc1`, the INHIBITION worked out at -6.75%.
Turning to `O=C(Cc1cccnc1)N1CCC2(CC1)CCN(C1CCOCC1)CC2`, the INHIBITION amounted to 8.44%.
Take `CCc1cc(CNC(=O)C2CCCN(C(=O)NCC(C)C)C2)[nH]n1` (stereo unspecified): the INHIBITION is recorded as 22.5%.
The value for `CC(C)c1cc(C(=O)N(C)Cc2cccc3ncccc23)n(C)n1` was 67.2%; that for `CN(C)c1ccc2c(c1)CN(C(=O)c1cnccn1)C2c1cnco1` (stereo unspecified) was 31.9%; that for `CO[C@H]1CCN(C(=O)c2ccc3[nH]nnc3c2)C[C@@]12CCCO2` was 5.34%.
As for `Cc1ccc(N2CCCC(NCc3ccc4c(c3)OCCO4)C2)nn1` (stereo unspecified), the figure is -19.4%; as for `Cn1c(=O)c2cc(C(=O)NCc3ccncc3)ccc2n(C)c1=O`, -4.82%.
For the compound `CN(C)CCN1C[C@@H]2CN(c3ccccc3)C[C@@H]2C1=O`, the INHIBITION is given as 53.9%.
For `CC(C)C1CN(C(=O)c2cn3cc(Cl)cnc3n2)CCCN1CC1CC1` (stereo unspecified), the INHIBITION worked out at 60.3%.
Regarding `Fc1cccc(C2CCCCN2Cc2nc(-c3cnccn3)no2)c1` (stereo unspecified), the INHIBITION is listed as -12.6%.
`Cc1nc(N2CCC(O)(c3ccccc3)CC2)c2c(C)nn(C)c2n1`: the INHIBITION is given as 28.4%.
In the case of `Cc1cccc(CC2CCCN(C(=O)C3CCOCC3)C2)n1` (stereo unspecified), the INHIBITION is given as 30.4%.
The value for `O=C(c1ccco1)N1CC[C@H]2[C@H]1CC(=O)N2c1cccnc1` was -5.89%; that for `CCn1ncc2c1C(COCC1CC1)CN(c1ccc(C)nn1)C2` (stereo unspecified) was 86.2%.
As for `COc1ccc(OCCC(=O)N2CCCC2Cn2cccn2)cc1` (stereo unspecified), the figure is -10.1%; as for `O=C(NCCc1nnc2n1CCC2)NCC1(c2ccc(F)cc2)CC1`, 9.63%.
Regarding `Cc1cc(C)n(CC(=O)Nc2cc(-c3ccncc3)[nH]n2)n1`, the INHIBITION is on record as 5.94%.
The value for `O=C(CCn1c(C(F)F)cc2cccnc21)NC1CC1` was 22%; that for `CCN(C)C[C@@H]1CN(Cc2cccc(Cl)c2)C[C@@H]1CO` was 43.3%; that for `CNc1cc2c(nn1)CCN(C(=O)c1ccoc1)C2` was 51.3%.
`Cc1nc2ccc(S(=O)(=O)Nc3c(C)nn(CC(=O)O)c3C)cc2s1`: the INHIBITION is 34.7%.
The value for `Cc1cccc(CN2CCC3(CCCN(CC(=O)N(C)C)C3)C2)n1` (stereo unspecified) was 51.2%.
As for `CN(CCO)Cc1nnc(C2CCN(C(=O)C3CCOCC3)CC2)n1C`, the figure is 39.1%; as for `COc1ccc(-c2nnc(SCC(=O)NCC(C)C)[nH]2)c(OC)c1`, -30.8%; as for `COC[C@]1(O)CCN(C2CCN(c3ccc(OC)cc3)CC2)CC1(C)C`, 23.9%.
As for `O=C(NCCc1cccs1)[C@]12COC[C@H]1CN(Cc1ccccn1)C2`, the figure is 24.9%; as for `CC(Sc1n[nH]c(-c2ccc3c(c2)CCC3)n1)C(N)=O` (stereo unspecified), -56.1%.
For `Clc1cccc(-c2nc(CNC3CCc4ncnn4C3)co2)c1` (stereo unspecified), the INHIBITION is 49.8%.
On to `NC(=O)NCC(=O)N1CCCC(c2nccn2CC2CCC2)C1` (stereo unspecified), for which the INHIBITION is 17.5%.
As for `O=c1c(-c2ccnc(NC3CCCCC3)n2)cnc2sc(Cl)cn12`, the figure is 29.3%; as for `CS(=O)(=O)N1CCc2c(nnn2CC2CC2)C1COCC1CC1` (stereo unspecified), 58.5%.
With `Cn1ccc2cc(C(=O)Nc3nc[nH]n3)ccc21`, the INHIBITION turned out to be 11.6%.
Consider `CC(C)C[C@H](N)COc1cccc(F)c1Oc1ccc(Cl)cc1`, for which the INHIBITION came out at 87.9%.
As for `CC(C)c1nc(C(=O)N2C[C@@H]3CC[C@H]2CN(C2CCOCC2)C3)cs1`, the figure is 44.8%; as for `Cc1nn(C)c2nc(N3CCC(C(O)c4nccn4C)CC3)sc12` (stereo unspecified), 12.8%.
The value for `Cc1cc(CNC(=O)N2CCN(c3ccccc3)CC2)no1` was 14.2%; that for `Cc1cc(C(=O)N2CC[C@H]3[C@H](C[C@@H](CN4CCCC4)N3C)C2)c(C)o1` was 39.5%; that for `NC(=O)C1CN(C(=O)Nc2ccccc2-c2cccs2)CCO1` (stereo unspecified) was 57.2%.
Turning to `Clc1cccc(-n2cnnn2)c1N1CCOCC1`, the INHIBITION came to 1.86%.
Consider `Cc1nc(C(=O)N(CC2CCCO2)c2ccncc2)cs1` (stereo unspecified), for which the INHIBITION was 45.5%.
As to `Cc1ncccc1NC(=O)[C@@H]1CCO[C@@H]2CCN(c3ccccc3)C[C@@H]21`, the INHIBITION is given as 41.4%.
In the case of `O=C(Nc1nc2c(s1)CN(S(=O)(=O)C1CC1)CC2)c1ccccn1`, the INHIBITION turned out to be 39.3%.
As to `OCc1ccc(-c2c(-c3ccccc3)ncn2CCN2CCOCC2)o1`, the INHIBITION was determined as 53.3%.
The value for `CCc1nccn1C1CCCN(C(=O)c2ccc3c(c2)OCO3)C1` (stereo unspecified) was 34.9%; that for `NC(=O)C1CCN(C(=O)Cc2cnc(-c3c(Cl)cccc3Cl)s2)CC1` was 37.9%.
Turning to `CC(O)CN1CCN(C(=O)c2ccn(-c3ccc(F)cc3)n2)CC1` (stereo unspecified), the INHIBITION came to -7.35%.
On to `CCC(C#N)NC(=O)c1sccc1OC` (stereo unspecified), for which the INHIBITION is given as 26.4%.
Consider `NC(=O)C1CCN(CC(=O)N(Cc2ccccc2)Cc2nccs2)CC1`, for which the INHIBITION came to 2.15%.
The value for `Cc1cnc(C(=O)N2Cc3ncn(C)c3C(COCC(C)C)C2)cn1` (stereo unspecified) was 43%; that for `CN(CC(N)=O)CC1(c2ccc(Br)cc2)CC1` was -28.4%; that for `Cn1cc(CN2CCC[C@]3(C[C@@H](Oc4ccccn4)CO3)C2)cn1` was 15.6%.
As for `Cc1cccc(-n2c(C)cc(C(=O)N3CCn4c(C)nnc4C3)c2C)c1`, the figure is 35.3%; as for `CCn1c(C2CCN(C(=O)CCc3cc(Cl)no3)CC2)nn(C)c1=O`, 0%.
With `Cc1nc(CN(C)c2cc(N3CCCC3CO)ncn2)cs1` (stereo unspecified), the INHIBITION came to 22.1%.
Turning to `COCCN1CCC2(CCN(Cc3ccc(OC)cc3)CC2)C1=O`, the INHIBITION was 38.3%.
Regarding `c1ccc(COCCN2CCc3[nH]cnc3C2c2ccoc2)cc1` (stereo unspecified), the INHIBITION turned out to be 9.63%.
Regarding `CN(Cc1ccco1)C[C@H]1OC[C@@H]2CCN(Cc3ccsc3)C[C@@H]21`, the INHIBITION was 62.4%.
As for `COc1ccc(NC(=O)c2cnc(N(C)C3CCCCC3)nc2N)cc1`, the figure is 35.7%; as for `Cn1c(SCC(O)COCc2ccccc2Cl)nnc1C1CC1` (stereo unspecified), 36.6%.
Take `O=C(c1ccccc1N1CCOCC1)N1CCCC(n2ccnc2)C1` (stereo unspecified): the INHIBITION is recorded as 22.1%.
Consider `Cc1occc1C(=O)N1CCC2(CCN(Cc3nccs3)C2)CC1`, for which the INHIBITION turned out to be 1.81%.
`CCc1[nH]c2c(CNC(=O)C3CCC(=O)NC3)cc(C)cc2c1C` (stereo unspecified): the INHIBITION came out at -8.75%.
With `Cc1csc(CCNC(=O)N2CCC(C(N)=O)CC2)n1`, the INHIBITION was 36.9%.
As for `c1cnnc(N2CCCC2CNc2ncnc3ccsc23)c1` (stereo unspecified), the INHIBITION is recorded as 52.3%.
As for `CN(C)CCOCc1cncc2c1CCN(C1CCOC1)C2` (stereo unspecified), the INHIBITION is listed as -2.27%.
For the compound `Cc1nccc(NCc2cc3n(n2)CCCN(C(=O)C2CCC2)C3)n1`, the INHIBITION is on record as 21.1%.
As for `Cn1c(=O)c2c(n3ncnc13)NC(=O)CC2c1ccc(F)cc1` (stereo unspecified), the INHIBITION came out at 54%.
On to `CC(C)c1noc(CN(Cc2ccccc2)C2CC2)n1`, for which the INHIBITION is listed as 54.5%.
Take `Cc1nc(N2CCN(C(=O)C3CCCC3)CC2)c2c(n1)c(C)nn2C`: the INHIBITION was found to be 35.8%.
Regarding `COc1ccc(CCN2C(=O)O[C@@H]3CN(C)C[C@@H]32)cc1`, the INHIBITION worked out at 51.2%.
